Measured values: PubChem BioAssay (NCATS)
Values without a mark were called inactive. Inconclusive results are not listed. Entries that show only a call come without a potency. Activity calls are given as the source filed them. Unless noted, calls come from the whole dose curve; as a rule, active = well fitted curve in the direction sought with a large enough effect; inconclusive = small, poorly fitted or top-dose-only effect, or another doubt; inactive = no such curve, though single readings can be large; an effect the other way counts as inactive or inconclusive.

Columns and labels:
[1] = target: Alpha-galactosidase (Coffea arabica) (UniProt Q42656); test: Counterscreen for Glucocerebrosidase Inhibitors: qHTS Assay for Coffee Bean alpha-Galactosidase at pH 4.5 (AID 957); note: series mostly up to about 77 µM
Alpha-galactosidase (Coffea arabica), sequence (Q42656 whole entry, looked up): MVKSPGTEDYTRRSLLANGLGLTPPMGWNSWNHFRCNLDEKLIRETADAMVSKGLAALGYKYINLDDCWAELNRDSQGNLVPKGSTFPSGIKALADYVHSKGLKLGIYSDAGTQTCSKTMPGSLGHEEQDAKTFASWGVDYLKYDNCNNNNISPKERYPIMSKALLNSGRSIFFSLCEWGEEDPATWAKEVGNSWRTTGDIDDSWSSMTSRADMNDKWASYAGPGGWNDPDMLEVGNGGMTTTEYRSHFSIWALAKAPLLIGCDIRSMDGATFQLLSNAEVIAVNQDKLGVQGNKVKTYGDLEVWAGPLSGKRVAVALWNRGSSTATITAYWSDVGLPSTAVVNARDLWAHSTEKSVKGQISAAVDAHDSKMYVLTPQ
Procedure, shortened: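 Fluorogenic read-out: 4-methylumbelliferone at Ex 365/Em 440 nm after NaOH/glycine stop (pH 10). Enzyme 2 nM, 4-MU-alpha-galactoside 80 uM, citrate buffer pH 4.5, 20 min RT; normalized to no-enzyme and enzyme controls.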

[2] = target: Alpha-galactosidase (Coffea arabica) (UniProt Q42656); test: Counterscreen for Glucocerebrosidase Inhibitors: qHTS Assay for Coffee Bean alpha-Galactosidase at pH 5.9 (AID 998)
Procedure, shortened: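 In 50 mM citric acid pH 5.9 with 0.005% Tween-20, coffee bean enzyme hydrolyses 80 uM 4-MU alpha-D-galactopyranoside over 20 min at RT. Activity is normalized to controls; AC50 comes from Hill-modelled concentration-response data.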

[3] = Validation screen for inhibitors of Lassa infection (AID 463096; calls by dose curve; note: potency is the fitted concentration of half-maximal effect)
[4] = Inducers of the Endoplasmic Reticulum Stress Response (ERSR) in human glioma: Validation (AID 504836)
Procedure, shortened: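 Stably transfected U87-MG human glioma cells carrying a GRP78-based luminescent sensor were seeded at 1000 cells/well, pin-dosed with compounds and incubated 16 h. Luciferase reagent was then added, and end-point luminescence was read after 10 min at room temperature.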

[5] = qHTS for Inhibitors of the Functional Ribonucleoprotein Complex (vRNP) of Lassa (LASV) Arenavirus: LASV Primary Screen - GLuc reporter signal (AID 1347082; calls by dose curve; tested in HEK293 reporter line; note: series mostly up to about 57 µM; nearly all actives have a fitted effect of over 60% in size)
[6] = qHTS for Inhibitors of the Functional Ribonucleoprotein Complex (vRNP) of Lassa (LASV) Arenavirus: Viability assay - alamar blue signal for LASV Primary Screen (AID 1347083; calls by dose curve; tested in HEK293 reporter line; note: series mostly up to about 57 µM; nearly all actives have a fitted effect of over 80% in size)
[7] = qHTS for Inhibitors of the Functional Ribonucleoprotein Complex (vRNP) of Lymphocytic Choriomeningitis Arenaviruses (LCMV): Viability assay - alamar blue signal for LCMV Primary Screen (AID 1347085; calls by dose curve; tested in HEK293 reporter line; note: series mostly up to about 57 µM; nearly all actives have a fitted effect of over 80% in size)
[8] = target: Nucleoprotein (Lymphocytic choriomeningitis virus (strain Armstrong)) (UniProt P09992); test: qHTS for Inhibitors of the Functional Ribonucleoprotein Complex (vRNP) of Lymphocytic Choriomeningitis Arenaviruses (LCMV): LCMV Primary Screen - GLuc reporter signal (AID 1347086; calls by dose curve; note: series mostly up to about 57 µM; nearly all actives have a fitted effect of over 70% in size)
Nucleoprotein (Lymphocytic choriomeningitis virus (strain Armstrong)), sequence (P09992 whole entry, looked up): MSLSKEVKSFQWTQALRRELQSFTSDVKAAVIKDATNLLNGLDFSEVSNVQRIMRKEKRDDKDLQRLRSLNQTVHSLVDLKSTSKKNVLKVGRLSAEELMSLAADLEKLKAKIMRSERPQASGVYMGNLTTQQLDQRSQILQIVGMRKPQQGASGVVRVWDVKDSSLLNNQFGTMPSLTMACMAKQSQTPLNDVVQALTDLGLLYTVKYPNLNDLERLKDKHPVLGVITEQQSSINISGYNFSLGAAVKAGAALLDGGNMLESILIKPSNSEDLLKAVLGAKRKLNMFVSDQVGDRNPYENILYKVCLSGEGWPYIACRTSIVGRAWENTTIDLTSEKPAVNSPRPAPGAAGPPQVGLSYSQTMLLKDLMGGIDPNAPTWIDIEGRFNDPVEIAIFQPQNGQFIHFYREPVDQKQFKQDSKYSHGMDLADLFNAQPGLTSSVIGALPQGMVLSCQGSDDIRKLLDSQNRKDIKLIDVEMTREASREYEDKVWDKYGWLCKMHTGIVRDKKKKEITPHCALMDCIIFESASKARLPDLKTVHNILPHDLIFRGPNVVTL

Row | SMILES | outcome [1] | outcome [2] | Potency [3] | outcome [4] | Potency [5] | Potency [6] | Potency [7] | Potency [8]
1 | NOCC(=O)O | inactive | inactive | inactive | inactive | inactive | inactive | inactive | inactive
2 | CCCn1c(=O)c2c(ncn2C)n(CCC)c1=O | inactive | inactive | inactive | inactive | inactive | inactive | inactive | inactive
3 | NC(N)=NC(N)=Nc1cccc(Cl)c1 | inactive | inactive | inactive | inactive | inactive | inactive | inactive | inactive
4 | CCSC(=N)N | inactive | inactive | inactive | inactive | inactive | inactive | inactive | inactive
5 | Cc1nc(N=Nc2ccc(C(=O)O)cc2)c(COP(=O)(O)O)c(C=O)c1O | inactive | inactive | inactive | inactive | inactive | inactive | inactive | inactive
6 | CCCCCCCC/C=C\CCCCCCCC(=O)NCCO | inactive | inactive | inactive | inactive | inactive | inactive | inactive | inactive
7 | COc1ccccc1N1CCN(CCCNc2c(C)c(=O)n(C)c(=O)n2C)CC1 | inactive | inactive | inactive | inactive | inactive | inactive | inactive | inactive
8 | COc1ccccc1N1CCN(CCCCNC(=O)c2ccc3ccccc3c2)CC1 | inactive | inactive | 11.2 µM (active) | inactive | inactive | inactive | inactive | inactive
9 | N=C(N)c1ccccc1 | inactive | inactive | inactive | inactive | inactive | inactive | inactive | inactive
10 | O=C(OCCN1CCOCC1)C1(c2ccccc2)CCCCC1 | inactive | inactive | inactive | inactive | inactive | inactive | inactive | inactive
11 | O=C(N[C@@H](Cc1ccccc1)C(=O)CCl)OCc1ccccc1 | inactive | inactive | 6.31 µM (active) | inactive | inactive | inactive | inactive | inactive
12 | O=C(O)c1ccccc1Nc1ccccc1 | inactive | inactive | inactive | inactive | inactive | inactive | inactive | inactive
13 | C=CC[C@H](N)C(=O)O | inactive | inactive | inactive | inactive | inactive | inactive | inactive | inactive
14 | O=C1NC(c2cccc([N+](=O)[O-])c2)=CCN1c1ccccc1O | inactive | inactive | inactive | inactive | inactive | inactive | inactive | inactive
15 | COc1ccccc1N1CCN(CCN2C(=O)CC3(CCCC3)CC2=O)CC1 | inactive | inactive | inactive | inactive | inactive | inactive | inactive | inactive
16 | N=C(N)SCCc1cnc[nH]1 | inactive | inactive | inactive | inactive | inactive | inactive | inactive | inactive
17 | O=[N+]([O-])c1cccc2cn[nH]c12 | inactive | inactive | inactive | inactive | inactive | inactive | inactive | inactive
18 | N#C/C(=C\c1c[nH]c2ccccc12)C(=O)c1ccc(O)c(O)c1 | inactive | inactive | inactive | inactive | inactive | inactive | inactive | inactive
19 | Cc1cccc(C(=O)NCN2CCN(c3ccccc3C#N)CC2)c1 | inactive | inactive | inactive | inactive | inactive | inactive | inactive | inactive

Row | SMILES | outcome [1] | outcome [2] | Potency [3] | outcome [4] | Potency [5] | Potency [6] | Potency [7] | Potency [8]
20 | CCCc1c(-c2ccc(O)cc2)nn(-c2ccc(O)cc2)c1-c1ccc(O)cc1 | inactive | inactive | 2 µM (active) | inactive | inactive | inactive | inactive | inactive
21 | NCCCCCCCCCCN | inactive | inactive | inactive | inactive | inactive | inactive | inactive | inactive
22 | N#C/C(=C\c1ccc(O)c(O)c1)C(=O)Nc1ccccc1 | inactive | inactive | inactive | inactive | inactive | inactive | inactive | inactive
23 | CC(C)NC[C@H](O)c1ccc(O)c(O)c1 | inactive | inactive | inactive | inactive | inactive | inactive | inactive | inactive
24 | Cc1nc2c(OCc3ccccc3)cccn2c1CC#N | inactive | inactive | inactive | inactive | inactive | inactive | inactive | inactive
25 | O=C(O)c1cc2cc(Cc3cccnc3)ccc2o1 | inactive | inactive | inactive | inactive | inactive | inactive | inactive | inactive
26 | N#Cc1cc2nc(O)c(O)nc2cc1[N+](=O)[O-] | inactive | inactive | inactive | inactive | inactive | inactive | inactive | inactive
27 | N[C@@H](Cc1cnc[nH]1)C(=O)O | inactive | inactive | inactive | inactive | inactive | inactive | inactive | inactive
28 | O=c1[nH]c(=O)c2nc3ccccc3nc2[nH]1 | inactive | inactive | inactive | inactive | inactive | inactive | inactive | inactive
29 | Cn1cc(C(=O)OCC2CCN(CCNS(C)(=O)=O)CC2)c2ccccc21 | inactive | inactive | inactive | inactive | inactive | inactive | inactive | inactive
30 | COCc1nc2c([nH]1)c(=O)n(C)c(=O)n2CC(C)C | inactive | inactive | inactive | inactive | inactive | inactive | inactive | inactive
31 | Clc1ccc(N2CCN(Cc3c[nH]c4ncccc34)CC2)cc1 | inactive | inactive | inactive | inactive | inactive | inactive | inactive | inactive
32 | O=c1[nH]ccc2c(O)cccc12 | inactive | inactive | inactive | inactive | inactive | inactive | inactive | inactive
33 | O=C(O)c1ccccc1Nc1cccc(OCc2ccc3ccccc3n2)c1 | inactive | inactive | inactive | inactive | inactive | inactive | inactive | inactive
34 | NC(N)=NCCCCN=C(N)N | inactive | inactive | inactive | inactive | inactive | inactive | inactive | inactive
35 | O=C1CCC(c2ccc(-n3ccnc3)cc2)=NN1 | inactive | inactive | inactive | inactive | inactive | inactive | inactive | inactive
36 | c1ccc2nc(C3=NCCN3)ccc2c1 | inactive | inactive | inactive | inactive | inactive | inactive | inactive | inactive
37 | NCCS(=O)O | inactive | inactive | inactive | inactive | inactive | inactive | inactive | inactive
38 | O=C(O)C1=CCCN(CCON=C(c2ccccc2)c2ccccc2)C1 | inactive | inactive | inactive | inactive | inactive | inactive | inactive | inactive

Row | SMILES | outcome [1] | outcome [2] | Potency [3] | outcome [4] | Potency [5] | Potency [6] | Potency [7] | Potency [8]
39 | N=C(N)SCCN | inactive | inactive | inactive | inactive | inactive | inactive | inactive | inactive
40 | COc1ccc(-c2ccc(N)[n+](CCCC(=O)O)n2)cc1 | inactive | inactive | inactive | inactive | inactive | inactive | inactive | inactive
41 | COC(=O)[C@H](NC(=O)c1cc(-c2ccccc2)nc2ccccc12)c1ccccc1 | inactive | inactive | inactive | inactive | inactive | inactive | inactive | inactive
42 | C[N+](C)(C)CC=O | inactive | inactive | inactive | inactive | inactive | inactive | inactive | inactive
43 | O=C(O)CC[C@@H](C(=O)O)N1C(=O)c2ccccc2C1=O | inactive | inactive | inactive | inactive | inactive | inactive | inactive | inactive
44 | CC(=O)N[C@@H](Cc1c[nH]c2ccccc12)C(=O)OCc1cc(C(F)(F)F)cc(C(F)(F)F)c1 |  | inactive | inactive | inactive | inactive | inactive | inactive | inactive
45 | CC(=O)SCC[N+](C)(C)C | inactive | inactive | inactive | inactive | inactive | inactive | inactive | inactive
46 | CNc1cc(NS(=O)(=O)c2ccc(N)cc2)nc(NC)n1 | inactive | inactive | inactive | inactive | inactive | inactive | inactive | inactive
47 | O=C(O)C1CCNCC1 | inactive | inactive | inactive | inactive | inactive | inactive | inactive | inactive
48 | N[C@@H](Cc1ccc(O)c(I)c1)C(=O)O | inactive | inactive | inactive | inactive | inactive | inactive | inactive | inactive
49 | CC(C)(CO)Cc1cc(C(C)(C)C)c(O)c(C(C)(C)C)c1 | inactive | inactive | inactive | inactive | inactive | inactive | inactive | inactive
50 | CN(C)C(N)=NCCC[C@H](N)C(=O)O | inactive | inactive | inactive | inactive | inactive | inactive | inactive | inactive
51 | O=C(O)c1cc([N+](=O)[O-])ccc1NCCCc1ccccc1 | inactive | inactive | inactive | inactive | inactive | inactive | inactive | inactive
52 | COc1ccc2c(c1)c(CC(=O)O)c(C)n2C(=O)c1ccccc1 | inactive | inactive | inactive | inactive | inactive | inactive | inactive | inactive
53 | O=[N+]([O-])c1cccc2c(Br)[nH]nc12 | inactive | inactive | inactive | inactive | inactive | inactive | inactive | inactive
54 | NCCCS(=O)(=O)O | inactive | inactive | inactive | inactive | inactive | inactive | inactive | inactive
55 | CCCCCCC/C=C\CCCCCCCCC(=O)O | inactive | inactive | inactive | inactive | inactive | inactive | inactive | inactive
56 | COc1cccc(C(=O)NCCN2CCN(c3ccc(Cl)cc3)CC2)c1 | inactive | inactive | inactive | inactive | inactive | inactive | inactive | inactive
